Assay results published in PubChem BioAssay (NCATS).
“And” between values parts separate entries of the source, which are not always exact repeats. Equal values may be shown once. A number with no mark means an inactive call. Records with an inconclusive call do not appear. Where a call stands in place of a potency, no number is given. The source made the active and inactive calls. Unless noted, the call rests on the fitted dose curve; in most records, active means well fitted curve in the direction sought with a large enough effect; inconclusive means small, poorly fitted or top-dose-only effect, or another doubt; inactive means no such curve, though single readings can be large; an effect the other way counts as inactive or inconclusive.

Columns and labels:
[1] = tested on: PA-1; assay: Primary qHTS to identify gynecologic anti-cancer compounds using libraries of approved drugs and bioactive compounds (AID 1345084); details: Gynecologic cancer cell panel viability, ATPlite luminescence, 48 h; series mostly up to 57.5 µM; further: nearly all actives have a fitted effect of over 55% in size
Summary of the method: (§1)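 Five-concentration response, 48 h; readout is ATP-driven luciferase luminescence.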

[2] = tested on: SKOV3; assay: as above; details: Gynecologic cancer cell panel viability, ATPlite luminescence, 48 h; series mostly up to 57.5 µM
Summary of the method: as §1

[3] = tested on: Tov-21-G; assay: as above; details: Gynecologic cancer cell panel viability, ATPlite luminescence, 48 h; series mostly up to 57.5 µM
Summary of the method: as §1

[4] = tested on: Tov112D; assay: as above; details: Gynecologic cancer cell panel viability, ATPlite luminescence, 48 h; series mostly up to 57.5 µM
Summary of the method: as §1

[5] = Drug repurposing screens with cells derived from glioblastoma tumor samples (AID 1345199); details: GBM patient neurospheres viability, ATP luminescence, 48 h; further: nearly all actives have a fitted effect of over 40% in size; further: potency means the concentration at half of the fitted maximal effect
Summary of the method: (§2)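 Four patient lines of CD133+ GBM neurospheres were screened at several concentrations; hits were retested in those lines plus three slower-growing GBM lines, using 48-hour treatment and ATP-based viability.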

[6] = tested on: astro; assay: as above; details: viability, ATP luminescence, 48 h; series mostly up to 45.9 µM
Summary of the method: as §2

[7] = target: Nuclear receptor subfamily 1 group I member 2 (Rattus norvegicus) (UniProt Q9R1A7); assay: qHTS assay for small molecule activators of the rat pregnane X receptor (rPXR) signaling pathway (AID 651751; call rule not given here); details: rPXR reporter cells, luciferase (One-Glo), 24 h
[8] = qHTS assay for small molecule activators of the human pregnane X receptor (PXR) signaling pathway (AID 720659; call rule not given here)
[9] = at 45.9 µM (top of the series), tumour line B
[10] = at 45.9 µM (top of the series), tumour line D
[11] = at 46 µM (top of the series), tumour line A
[12] = at 46.1 µM (top of the series), tumour line C
[13] = at 20 µM (top of the series), tumour line C
[14] = at 21.2 µM (top of the series), tumour line B
[15] = at 21.2 µM (top of the series), tumour line D
[16] = at 21.3 µM (top of the series), tumour line A

Nuclear receptor subfamily 1 group I member 2 (Rattus norvegicus), sequence (Q9R1A7 whole entry, looked up): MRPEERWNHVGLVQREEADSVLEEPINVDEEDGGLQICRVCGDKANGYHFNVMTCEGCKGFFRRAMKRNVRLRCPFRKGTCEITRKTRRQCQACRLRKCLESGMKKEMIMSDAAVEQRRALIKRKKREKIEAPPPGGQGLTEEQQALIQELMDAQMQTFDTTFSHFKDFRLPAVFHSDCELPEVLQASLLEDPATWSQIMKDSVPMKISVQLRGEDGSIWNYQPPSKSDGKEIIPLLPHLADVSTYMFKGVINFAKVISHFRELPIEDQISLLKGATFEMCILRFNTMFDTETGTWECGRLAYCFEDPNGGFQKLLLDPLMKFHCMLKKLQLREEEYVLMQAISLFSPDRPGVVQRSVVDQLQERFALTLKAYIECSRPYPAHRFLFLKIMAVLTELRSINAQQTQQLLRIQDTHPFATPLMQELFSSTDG

## CC(=O)OCC(=O)[C@@]12N=C(C)O[C@@H]1C[C@H]1[C@@H]3CCC4=CC(=O)C=C[C@]4(C)[C@H]3[C@@H](O)C[C@@]12C
[1]
  Potency: inactive
[2]
  Potency: inactive
[3]
  Potency: inactive
[4]
  Potency: inactive
[5]; [9]
  activity, negative = cell killing: -9.58%
[5]; [10]
  activity, negative = cell killing: -6.5%
[5]; [11]
  activity, negative = cell killing: -6.46%
[5]; [12]
  activity, negative = cell killing: -22.2%
[6]
  Potency: inactive

## NC(=O)CC[C@@H]1NC(=O)[C@H](Cc2ccccc2)NC(=O)[C@H](Cc2ccc(O)cc2)NC(=O)CCSSC[C@@H](C(=O)N2CCC[C@H]2C(=O)N[C@@H](CCCN=C(N)N)C(=O)NCC(N)=O)NC(=O)[C@H](CC(N)=O)NC1=O
[1]
  Potency: inactive
[2]
  Potency: inactive
[3]
  Potency: inactive
[4]
  Potency: inactive
[5]; [9]
  activity, negative = cell killing: -2.8% and 1.21%
[5]; [10]
  activity, negative = cell killing: -7.07% and -4.13%
[5]; [11]
  activity, negative = cell killing: -24.9% and -29%
[5]; [12]
  activity, negative = cell killing: -17.6% and 1.07%
[6]
  Potency: inactive

## COC(=O)CCc1ccc(OCC(O)CNC(C)C)cc1 (centres undefined)
[1]
  Potency: inactive
[2]
  Potency: inactive
[3]
  Potency: inactive
[4]
  Potency: inactive
[5]; [9]
  activity, negative = cell killing: -6.72%
[5]; [10]
  activity, negative = cell killing: -12.4%
[5]; [12]
  activity, negative = cell killing: -12.3%
[6]
  Potency: inactive

## CC(O)C(=O)O (centres undefined)
[1]
  Potency: inactive
[2]
  Potency: inactive
[3]
  Potency: inactive
[4]
  Potency: inactive
[5]; [9]
  activity, negative = cell killing: -5.68%
[5]; [10]
  activity, negative = cell killing: -11.1%
[5]; [11]
  activity, negative = cell killing: -8.3%
[5]; [12]
  activity, negative = cell killing: -6.94%
[6]
  Potency: inactive
[7]
  max response: 2.35%
[8]
  outcome: inactive

## O=C(COc1ccc(Cl)cc1)N1CCN(Cc2ccc3c(c2)OCO3)CC1
[1]
  Potency: inactive
[2]
  Potency: inactive
[3]
  Potency: inactive
[4]
  Potency: inactive
[5]; [9]
  activity, negative = cell killing: -2.59%
[5]; [10]
  activity, negative = cell killing: -28.6%
[5]; tumour line A
  Potency: 20 µM (active)
[6]
  Potency: inactive

## C[C@H]1C[C@H]2[C@@H]3CCC4=CC(=O)C=C[C@]4(C)[C@@]3(Cl)[C@@H](O)C[C@]2(C)[C@@]1(O)C(=O)CO
[1]
  Potency: inactive
[2]
  Potency: inactive
[3]
  Potency: inactive
[4]
  Potency: inactive
[5]; [9]
  activity, negative = cell killing: -17%
[5]; [10]
  activity, negative = cell killing: -11.6%
[5]; [11]
  activity, negative = cell killing: -29.5%
[5]; [12]
  activity, negative = cell killing: -24.3%
[6]
  Potency: inactive
[8]
  outcome: inactive

## CC1(C)O[C@@H]2C[C@H]3[C@@H]4C[C@H](F)C5=CC(=O)C=C[C@]5(C)[C@H]4[C@@H](O)C[C@]3(C)[C@]2(C(=O)CO)O1
[1]
  Potency: inactive
[2]
  Potency: inactive
[3]
  Potency: inactive
[4]
  Potency: inactive
[5]; [13]
  activity, negative = cell killing: 3.76%
[5]; [14]
  activity, negative = cell killing: 2.57%
[5]; [15]
  activity, negative = cell killing: -8.48%
[5]; [16]
  activity, negative = cell killing: 19%
[6]
  Potency: inactive

## Cc1cc(=O)n(-c2ccccc2)n1C
[1]
  Potency: inactive
[2]
  Potency: inactive
[3]
  Potency: inactive
[4]
  Potency: inactive
[5]; [9]
  activity, negative = cell killing: -5.78%
[5]; [10]
  activity, negative = cell killing: 0.358%
[5]; [11]
  activity, negative = cell killing: -19.4%
[5]; [12]
  activity, negative = cell killing: -23.6%
[6]
  Potency: inactive
[7]
  max response: 0.521%
[8]
  outcome: inactive

## CCN1CCN(c2cc3c(cc2F)c(=O)c(C(=O)O)cn3C2CC2)CC1
[1]
  Potency: inactive
[2]
  Potency: inactive
[3]
  Potency: inactive
[4]
  Potency: inactive
[5]; [9]
  activity, negative = cell killing: 9.67%
[5]; [10]
  activity, negative = cell killing: -1.9%
[5]; [11]
  activity, negative = cell killing: -9.98%
[5]; [12]
  activity, negative = cell killing: 17.2%
[6]
  Potency: inactive

## OC(CCN1CCCCC1)(c1ccccc1)c1ccccc1
[1]
  Potency: inactive
[2]
  Potency: inactive
[3]
  Potency: inactive
[4]
  Potency: inactive
[5]; [9]
  activity, negative = cell killing: -13.7%
[5]; [10]
  activity, negative = cell killing: -5.27%
[5]; [12]
  activity, negative = cell killing: 4.07%
[5]; tumour line A
  Potency: 12.6 µM (active)
[6]
  Potency: inactive

## COc1ccc(OC)c(C(O)CNC(=O)CN)c1 (centres undefined)
[1]
  Potency: inactive
[2]
  Potency: inactive
[3]
  Potency: inactive
[4]
  Potency: inactive
[5]; [13]
  activity, negative = cell killing: -8.51%
[5]; [14]
  activity, negative = cell killing: -10.1%
[5]; [15]
  activity, negative = cell killing: -7.78%
[5]; [16]
  activity, negative = cell killing: -30.8%
[6]
  Potency: inactive

## CN1CCN(C(c2ccccc2)c2ccccc2)CC1
[1]
  Potency: inactive
[2]
  Potency: inactive
[3]
  Potency: inactive
[4]
  Potency: inactive
[5]; [13]
  activity, negative = cell killing: -1.97%
[5]; [14]
  activity, negative = cell killing: -1.95%
[5]; [15]
  activity, negative = cell killing: -26.8%
[6]
  Potency: inactive

## CCCCS(=O)(=O)N[C@@H](Cc1ccc(OCCCCC2CCNCC2)cc1)C(=O)O
[1]
  Potency: inactive
[2]
  Potency: inactive
[3]
  Potency: inactive
[4]
  Potency: inactive
[5]; [9]
  activity, negative = cell killing: -17.7%
[5]; [10]
  activity, negative = cell killing: -22%
[5]; [12]
  activity, negative = cell killing: -12.3%
[5]; tumour line A
  Potency: 11.2 µM (active)
[6]
  Potency: inactive

## O=C(O)CNC(=O)c1ccccc1
[1]
  Potency: inactive
[2]
  Potency: inactive
[3]
  Potency: inactive
[4]
  Potency: inactive
[5]; [9]
  activity, negative = cell killing: -9.91%
[5]; [10]
  activity, negative = cell killing: -0.469%
[5]; [11]
  activity, negative = cell killing: 3.77%
[5]; [12]
  activity, negative = cell killing: -1.09%
[6]
  Potency: inactive

## CCOC(=O)c1cccc(N)c1
[1]
  Potency: inactive
[2]
  Potency: inactive
[3]
  Potency: inactive
[4]
  Potency: inactive
[5]; [9]
  activity, negative = cell killing: -17.6%
[5]; [10]
  activity, negative = cell killing: 2.11%
[5]; [12]
  activity, negative = cell killing: -0.117%
[6]
  Potency: inactive

## CCC(=O)c1c(O)cc(O)cc1O
[1]
  Potency: inactive
[2]
  Potency: inactive
[3]
  Potency: inactive
[4]
  Potency: inactive
[5]; [9]
  activity, negative = cell killing: -0.713%
[5]; [10]
  activity, negative = cell killing: -16.2%
[5]; [12]
  activity, negative = cell killing: -2.44%
[6]
  Potency: inactive

## CN1C(CCl)Nc2cc(Cl)c(S(N)(=O)=O)cc2S1(=O)=O (centres undefined)
[1]
  Potency: inactive
[2]
  Potency: inactive
[3]
  Potency: inactive
[4]
  Potency: inactive
[5]; [9]
  activity, negative = cell killing: -5.52%
[5]; [10]
  activity, negative = cell killing: -2.64%
[5]; [12]
  activity, negative = cell killing: -28.6%
[6]
  Potency: inactive

## CN(C)CCOc1ccccc1Cc1ccccc1
[1]
  Potency: inactive
[2]
  Potency: inactive
[3]
  Potency: inactive
[4]
  Potency: inactive
[5]; [9]
  activity, negative = cell killing: -0.223%
[5]; [10]
  activity, negative = cell killing: -22.7%
[5]; [12]
  activity, negative = cell killing: -17.3%
[6]
  Potency: inactive

## O=C(O)CCCCC(=O)O
[1]
  Potency: inactive
[2]
  Potency: inactive
[3]
  Potency: inactive
[4]
  Potency: inactive
[5]; [9]
  activity, negative = cell killing: 11.6%
[5]; [10]
  activity, negative = cell killing: -7.89%
[5]; [11]
  activity, negative = cell killing: -0.455%
[5]; [12]
  activity, negative = cell killing: 0.572%
[6]
  Potency: inactive
[7]
  max response: -0.0429%
[8]
  outcome: inactive

## CC(C)(Oc1ccc(Cl)cc1)C(=O)O
[1]
  Potency: inactive
[2]
  Potency: inactive
[3]
  Potency: inactive
[4]
  Potency: inactive
[5]; [9]
  activity, negative = cell killing: -11.3%
[5]; [10]
  activity, negative = cell killing: 2.87%
[5]; [11]
  activity, negative = cell killing: -14.8%
[5]; [12]
  activity, negative = cell killing: -3.07%
[6]
  Potency: inactive
[7]
  max response: -4.53%
[8]
  outcome: inactive

## Cc1onc(-c2c(Cl)cccc2Cl)c1C(=O)N[C@@H]1C(=O)N2[C@@H]1SC(C)(C)[C@@H]2C(=O)O
[1]
  Potency: inactive
[2]
  Potency: inactive
[3]
  Potency: inactive
[4]
  Potency: inactive
[5]; [9]
  activity, negative = cell killing: -4.57%
[5]; [10]
  activity, negative = cell killing: -12.2%
[5]; [11]
  activity, negative = cell killing: -8.27%
[5]; [12]
  activity, negative = cell killing: 12.2%
[6]
  Potency: inactive

## C=C1C[C@H]2[C@@H]3C=C(C)C4=CC(=O)CC[C@]4(C)[C@H]3CC[C@]2(C)[C@@]1(OC(C)=O)C(C)=O
[1]
  Potency: inactive
[2]
  Potency: inactive
[3]
  Potency: inactive
[4]
  Potency: inactive
[5]; [9]
  activity, negative = cell killing: -28.2%
[5]; [10]
  activity, negative = cell killing: -24.4%
[5]; [12]
  activity, negative = cell killing: -11.9%
[6]
  Potency: inactive
